This is a sample that favours compounds with a hit; in the whole collection about 3.5% have one here.
FBW7 act: FBW7 E3 ligase activators, primary screen, biochemical, AlphaScreen, human. AlphaScreen FBW7–phospho-cyclin E peptide binding, activator screen. normalized activity (activation), % at 26.1 µM. 650,000 compounds, 0.13% hits. AID 1259310, 2017; in the data active = normalized activity above about 1.9%;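 note: purified mutant Fbw7 with reduced substrate affinity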
TEAD-YAP block: TEAD-YAP interaction inhibition, primary screen, TEAD-YAP interaction inhibitor project, luminescence, HEK-TIYL cells; inhibition, % at 9.12 µM; 640,000 compounds, 1.4% hits; AID 1259422, 2018; TEAD-Gal4/YAP UAS-luciferase luminescence; in the data active = inhibition above about 32%;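 note: 0% = median of test compound wells and 100% = reference inhibitor wells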
MITF primary: MITF inhibitors, primary screen, biochemical, AlphaScreen, human; Microphthalmia-associated transcription factor (Homo sapiens), O75030; AlphaScreen MITF homodimerization, bead proximity signal; inhibition, % at 2.6 µM; 650,000 compounds, 0.91% hits; AID 1259374, 2018; in the data active = inhibition above about 50%;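 note: 0% = vehicle wells with protein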
GPR151 activ: activators of human GPR151, primary screen, cell-based, PathHunter beta-arrestin, luminescence | PathHunter beta-arrestin GPR151 cells | activation, % at 11.2 µM | 650,000 compounds, 1% hits | AID 1508602, 2020; in the data active = activation above about 4.9%;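 note: 0% = median of compound wells and 100% = cells with positive control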
Target sequence (Q8TDV0 whole entry, looked up): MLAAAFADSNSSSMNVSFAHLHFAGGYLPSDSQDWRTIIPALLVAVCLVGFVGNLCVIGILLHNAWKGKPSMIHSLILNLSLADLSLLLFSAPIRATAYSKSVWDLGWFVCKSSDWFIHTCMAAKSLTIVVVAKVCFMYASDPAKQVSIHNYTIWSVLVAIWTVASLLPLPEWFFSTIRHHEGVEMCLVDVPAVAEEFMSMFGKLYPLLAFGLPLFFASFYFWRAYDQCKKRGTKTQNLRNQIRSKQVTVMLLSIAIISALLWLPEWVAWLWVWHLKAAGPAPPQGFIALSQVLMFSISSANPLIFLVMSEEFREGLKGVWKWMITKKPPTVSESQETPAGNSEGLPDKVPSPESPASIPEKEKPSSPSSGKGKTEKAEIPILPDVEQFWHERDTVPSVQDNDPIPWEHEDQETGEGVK
Starred values were filed as active, the others as inactive.

SMILES	FBW7 act	TEAD-YAP block	MITF primary	GPR151 activ
O=c1[nH]c(/C=C\c2ccc(O)c(O)c2)nc(O)c1[N+](=O)[O-]	1.0	1.7	85.1*	-0.9
COc1cc(/C=C2\N=C(c3ccccc3)NNC2=O)cc(OC)c1OC	0.0	49.1*	-1.9	-0.3
CC(C)(C)c1ccc(/C=C/C(=O)Nc2ccccn2)cc1	0.0	70.4*	-7.4	-1.7
Cc1nnc(SCC(=O)N2CCCCC2)n(N)c1=O	-0.1	4.7	9.5	-0.7
COc1ccc(/C=C/C(=O)N(Cc2ccccc2)Cc2ccccc2)cc1	-0.1	1.1	-2.3	-0.1
O=C(O)c1cc(N2C(=O)C3CCCCC3C2=O)ccc1N1CCOCC1 (stereo not given)	0.0	5.6	-8.4	0.9
CCN1CCN(Cc2ccc(NC(=O)Nc3ccccc3Cl)cc2)CC1	-0.1	33.7*	18.7	-0.2
COc1ccc(N(C(C)C(=O)N2CCCCC2)S(C)(=O)=O)cc1 (stereo not given)	0.5	-0.1	12.8	-1.4
CC1=C(C(=O)OCC(C)C)C(c2ccc(Cl)cc2Cl)NC(=O)N1 (stereo not given)	0.2	-9.4	-3.0	4.3
Nc1ncnc(N/N=C/c2ccc3ncccc3c2)c1[N+](=O)[O-]	-0.1	85.6*	12.7	-0.8
N#Cc1cc(-c2ccnc(Nc3ccc(N4CCNCC4)cc3)n2)cc(N2CCOCC2)c1	-0.7	31.9*	-3.3	-0.2
NC(=O)COC(=O)c1ccc(S(=O)(=O)N2CCCc3ccccc32)cc1	0.0	-2.1	1.0	1.0
CCn1c(Cc2ccccc2)nnc1SCC(=O)Nc1cc(C)on1	0.1	4.2	4.0	-1.2
CCOC(=O)C1=C(C)Nc2nnnn2C1c1ccc(OCc2ccccc2)cc1 (stereo not given)	0.0	-11.1	9.2	0.2
Nc1ccc(Oc2ccc3c(c2)C(=O)N(c2cccc(N)c2)C3=O)cc1	3.4*	-27.1	10.1	0.5
O=C(Nc1cccc2ncccc12)c1ccc(N2CCCCC2)c([N+](=O)[O-])c1	0.0	32.2*	-11.9	0.9
COC(=O)c1cc(COC(=O)c2cccc(S(=O)(=O)NCc3ccccc3)c2)oc1C	0.0	-5.1	10.7	0.5
CCC(=O)NC(c1ccc(OC)c(OC)c1)c1cc([N+](=O)[O-])c2cccnc2c1O (stereo not given)	-0.8	2.2	67.9*	0.5
COCCn1c(C)cc(C(=O)CSc2ccc(Cl)cc2)c1C	-0.4	87.7*	-9.4	-2.7
Cc1cc2[nH]c(C(=O)O)c(C=O)c2s1	0.2	-2.0	-8.4	1.1
CC(C)Oc1nc(-c2ccccc2Cl)nc2ccccc12	-0.1	4.2	0.8	0.7
COc1cc(NC(=O)Cc2ccc(Cl)cc2)c(OC)cc1Cl	0.2	2.8	49.8	-0.4
O=C(O)CNCc1ccc(Cl)cc1	0.2	4.2	19.6	0.0
Cc1ccc(N(CC(=O)NCCSCc2ccccc2Cl)S(C)(=O)=O)cc1	-0.1	13.6	7.5	1.1
Cc1ccnc(NC(c2ccco2)c2c(C)[nH]c3ccccc23)c1 (stereo not given)	-0.2	38.0*	-8.8	-0.2
SMILES	FBW7 act	TEAD-YAP block	MITF primary	GPR151 activ
CC(=O)Nc1ccc(Nc2nc(N3CCC(N4CCOCC4)CC3)nc3c2ncn3-c2ccsc2)cc1	-0.3	46.2*	-8.5	-1.1
CCOc1cc(C=O)ccc1OCc1ccc(C(=O)OC)o1	0.1	-1.9	-1.5	0.6
CNC(=O)c1ccccc1Nc1cc(Nc2ccc(N3CCN(C)CC3)cc2OC)ncc1C(F)(F)F	-0.1	85.2*	0.1	-1.3
CCc1ccccc1NC(=O)CSC1=C(C#N)C(c2ccc(C)o2)C2=C(CCCC2=O)N1 (stereo not given)	-0.1	55.2*	-2.6	-1.1
Oc1ccc(-c2nc(-c3ccc(-c4ccccc4)cc3)c(-c3ccc(-c4ccccc4)cc3)[nH]2)cc1	0.1	9.4	10.6	-0.7
CCOC(=O)c1cnc2cc(C(F)(F)F)ccc2c1NCCCN1CCOCC1	0.0	-2.2	-15.2	0.1
Cc1cccc2sc(NC(=O)c3ccc(Cl)c([N+](=O)[O-])c3)nc12	0.0	-7.0	5.1	0.5
COc1ccccc1N1CCN(C(=O)CSc2nc(N)cc(=O)[nH]2)CC1	0.5	13.3	11.9	-1.0
Cc1ccccc1-n1c(=S)sc2c1nc(SCC(=O)NCc1ccccc1)n1c3ccccc3nc21	-0.1	-0.3	8.1	1.4
CCn1c2ccccc2c2cc(CN3CCN(Cc4ccc5c(c4)c4ccccc4n5CC)CC3)ccc21	0.0	0.5	7.7	-0.3
Clc1ccc(CNc2ncnc3sccc23)cc1	0.0	52.3*	-2.5	1.1
c1cc(-n2cnc3c(NCCN4CCOCC4)nc(N4CCC(N5CCOCC5)CC4)nc32)cs1	0.0	42.9*	-1.6	-0.3
CCOC(=O)c1[nH]c(C)c(C(=O)Nc2ccccc2F)c1C	0.6	29.6	13.0	-1.5
c1ccc(Cn2nnnc2-c2ccc(Nc3nccc(-c4cccc(N5CCOCC5)c4)n3)cc2)cc1	2.0*	-0.1	18.9	-0.7
CN1CCN(C(=O)c2ccc(OCc3cccc(Cl)n3)cc2)CC1	0.0	-5.5	9.1	-0.4
c1ccc(NNc2nc3ccccc3s2)cc1	-0.3	35.8*	9.8	-1.4
CC(C)c1ccccc1NC(=O)CCc1csc(NC(=O)c2ccc(F)cc2)n1	0.1	23.3	1.2	0.6
OCCNc1nc(N2CCOCC2)nc2c1ncn2-c1ccsc1	-0.2	69.3*	3.4	0.3
N#CC1=C(N)Oc2cc3ccccc3cc2C1c1cccnc1 (stereo not given)	0.2	48.3*	9.9	-1.0
COc1ccc(S(=O)(=O)NCC(c2ccc3c(c2)CCN3C)N2CCCCC2)cc1OC (stereo not given)	-0.1	-3.1	-10.2	0.7
CCN(CC)Cc1c(C(=O)N/N=C/c2ccc(O)c([N+](=O)[O-])c2)nnn1-c1nonc1N	-0.2	11.7	74.7*	-0.9
Cn1c(CNc2ccc(S(N)(=O)=O)cc2)nc2ccccc21	0.0	-1.3	11.4	3.8
COc1ccc(/C=C2\C=C(c3ccccc3)N(c3ccc(C)cc3Br)C2=O)cc1	0.2	46.5*	0.9	-1.4
CN(C(=O)Cn1c(=O)oc2ccccc21)c1cccc(C(F)(F)F)c1	0.3	1.1	12.2	1.2
CCOc1ccc(-n2c(=S)sc3c(=O)n(-c4ccccc4)c(SCC(=O)NCCc4ccc(S(N)(=O)=O)cc4)nc32)cc1	-0.1	4.9	-7.3	-1.4
COc1ccc2c(c1)C(C)=CC(C)(C)N2S(=O)(=O)c1ccc(Cl)cc1	-0.1	48.0*	-1.9	0.6
Cc1ccc2c(c1)C(c1ccccc1)CC(C)N2C(=O)c1ccco1 (stereo not given)	0.0	50.5*	-0.9	0.2
Cc1ccc(OCCCN2CCNCC2)c([N+](=O)[O-])c1	-0.1	4.5	37.4	0.4
CC1=C(C(=O)OC(C)C)C(c2ccsc2)C2=C(CC(c3cccs3)CC2=O)N1 (stereo not given)	0.0	67.0*	-10.7	-1.2
